According to PubChem BioAssay (NCI):
The panel holds about 83,000 compounds, 20% with a hit somewhere; the sample as a whole holds those more often.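 Negative percent growth values reflect cell death: -40 means 40% of the cells present at the start died, and -100 means all died.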 Activity calls are given as the source filed them. The calls were made as follows: active = growth percent below 10; inactive = the rest.

Test system: HL-60(TB) leukemia
Assay: NCI-60 one-dose screen, 48 h (100 = growth as untreated, 0 = no growth, -100 = all killed)
Details: 10 µM unless noted

| SMILES | growth |
| --- | --- |
| COc1cc(/C=C/C(=O)c2nnn(-c3ccc(Cl)cc3)c2C)cc(OC)c1OC | -5.43% (active) |
| CC(=O)Nc1ccc(-c2cn(-c3cccc(C(=O)Nc4ccc(F)c(C(F)(F)F)c4)c3)nn2)cn1 | 62.8% (inactive) |
| CCOc1ccc(Nc2nc3ccccc3nc2Nc2ccc(OCC)cc2)cc1 | 31.4% (inactive) |
| COc1ccc(/C=C/c2n(Cc3ccc4ccccc4c3)c3ccccc3[n+]2Cc2ccc3ccccc3c2)cc1 | -5.59% (active) |
| COc1ccc2[nH]cc(-c3cc4nc(-c5cn(C)c6ncc(Br)cc56)cc(N)n4n3)c2c1 | -61.2% (active) |
| Cc1ccc([C@H]2C(C(=O)c3ccc(Cl)cc3)C3(N[C@@H]2c2ccccc2)C(=O)Nc2ccc(Cl)cc23)cc1 (some centres undefined) | 34.1% (inactive) |
| CC1[C@H]2[C@H](C[C@H]3[C@@H]4CC=C5c6sc(Nc7cccc(Cl)n7)nc6CC[C@]5(C)[C@H]4CC[C@@]32C)O[C@]12CC[C@@H](C)CO2 (some centres undefined) | 45.4% (inactive) |
| O=C(NO)c1ccc(CNC(=O)[C@H]2Cc3c([nH]c4ccccc34)[C@H](c3ccc(Cl)cc3)N2)cc1 | 4.62% (active) |
| COc1ccc(CCN2C(=O)/C(=C/c3csc(C#N)n3)SC2=S)cc1 | -23.8% (active) |
| CO[C@@H]1CSSC1Cn1nc(-c2ccc(Oc3ccccc3)cc2)c2c(N)ncnc21 (some centres undefined) | 13.3% (inactive) |
| O=C(CSc1nnc(-c2ccc3nc(-c4ccc(Cl)cc4)[nH]c3c2)o1)Nc1ccc(Cl)cc1 | -20.9% (active) |
| Clc1ccc(-c2nc3ccc(-c4nnc(SCc5ccccc5)o4)cc3[nH]2)cc1 | 51.8% (inactive) |
| O=c1oc2ccc(-c3ccc(F)cc3F)cc2c(=O)n1-c1ccc(F)c(Cl)c1 | -40.3% (active) |
| O=C(N=Nc1c(O)[nH]c2ccc(Br)cc12)c1ccc2nc(-c3ccccc3)[nH]c2c1 | 30.9% (inactive) |
| COc1ccc(-c2cc(C(=O)N=Nc3c(O)[nH]c4ccccc34)c3ccccc3n2)cc1 | 56.2% (inactive) |
| COC(=O)c1cc(C(=O)C(Br)Br)n2c1ccc1c3ccccc3ccc12 | 76.2% (inactive) |
| O=c1[nH]c2ccccc2cc1CSc1cccc(Nc2nccc(-c3ccc4ccccc4c3)n2)c1 | 93.5% (inactive) |
| CC(=O)Nc1ccc(-n2cnc3cc(-c4ccc(O)cc4)ccc32)cc1C(F)(F)F | 4.45% (active) |
| CCCn1c(=O)c2[nH]c(-c3ccc(OCc4nc5ccccc5[nH]4)cc3)nc2n(CCC)c1=O | 85.3% (inactive) |
| Cn1cc(-c2cc(N)n3nc(-c4c[nH]c5ccccc45)cc3n2)c2cc(Br)ccc21 | -18.3% (active) |

| SMILES | growth |
| --- | --- |
| Cc1ccc(C(=O)Nc2cc(-c3ccccc3)cc(C(F)(F)F)c2)cc1C#Cc1cnc2cccnn12 | 38.1% (inactive) |
| O=C(CSc1nc2c(c(=O)[nH]1)CCCC2)Nc1ccccc1C(=O)O | 95.1% (inactive) |
| O=C(CSc1ccc(-c2ccc(Cl)cc2)nn1)Nc1ccc(Cl)c(C(F)(F)F)c1 | 32.7% (inactive) |
| CN1CCc2c(sc3ncnc(N/N=C/c4cn(-c5ccccc5)nc4-c4ccc(Cl)cc4)c23)C1 | -12.4% (active) |
| O=C1c2cccc3c(N4CCN(c5ccccc5)CC4)ccc(c23)C(=O)N1c1cccc(-c2nn(-c3ccccc3)cc2-c2nc3ccccc3s2)c1 | 98.5% (inactive) |
| COc1cc2c3c(n(CCCN4CCC[C@@H]4CO)c(=O)c2cc1OC)-c1cc2c(cc1C3=O)OCO2 | -15.4% (active) |
| CCOc1ccccc1[C@H]1C(C(=O)c2ccc(Cl)cc2)C2(N[C@@H]1c1ccccc1)C(=O)Nc1ccccc12 (some centres undefined) | -35.5% (active) |
| O=c1[nH]c2ccc(Cl)cc2cc1CSc1ccc(Nc2nccc(-c3ccc(Cl)cc3)n2)cc1 | 52.4% (inactive) |
| COc1cncc(-c2ccc3ncnc(N4CCc5ccc(Cl)cc54)c3c2)c1 | -33.4% (active) |
| CC(C)Sc1nc(NC2CC2)c(C#N)c(-c2ccccc2)n1 | 98.1% (inactive) |
| COc1cc(CNC(=O)C[C@H](C)CCC=C(C)C)ccc1OCc1cn(-c2ccc(Cl)c(Cl)c2)nn1 | 84% (inactive) |
| O=C(CSc1nc2sc3c(c2c(=O)n1-c1ccc(Cl)cc1)CCCC3)N/N=C/C=C/c1ccccc1 | 64.5% (inactive) |
| O=Cc1cncc(-c2ccc3ncnc(N4CCc5cc(F)c(Cl)cc54)c3c2)c1 | 44.3% (inactive) |
| CCCCSc1nc(Nc2ccc(S(N)(=O)=O)cc2)c(C#N)c(-c2ccc(Cl)cc2)n1 | 62.9% (inactive) |
| CC(=O)Nc1ccc(-c2nc3cc(-c4ccc(O)cc4)ccc3n2C)cc1 | 26% (inactive) |
| COc1cc(NC(=O)c2cc(-c3ccc(F)cc3F)ccc2O)cc(OC)c1OC | 15.8% (inactive) |
| CC(C)c1sc(NC(=O)c2cc(NC(=O)c3cc(NC(=O)c4nccn4C)cn3C)cn2C)nc1C(=O)NCCCN(C)C | 47.1% (inactive) |
| COC(=O)c1cc(C(=O)CBr)n2c1ccc1c3ccccc3ccc12 | 49.3% (inactive) |
| C#CCOc1cc(N(CC)CC)ccc1C(C(=O)NC(C)(C)C)N(C(=O)C1CCc2cc(F)ccc2O1)c1ccccc1F (centres undefined) | -13.5% (active) |
